A selection follows.
aSyn UTR act: Activators via SNCA 5'UTR binding, MLPCN. activity score, % (tested at 7.5 µM), hits read low. AID 1814, 2009. alpha-synuclein 5'UTR reporter, activators screen. hit rate 7.1% among 300,000; in the data active means activity score below about -60%
Active calls of the source: *.

SMILES	aSyn UTR act
COc1cc(OC)cc(-c2cc3nc(C)c(CCC(=O)NCc4ccccc4)c(C)n3n2)c1	75
COC(=O)Cn1c(=NC(=O)c2cccc(OC)c2)sc2cc(OC)ccc21	-87*
Cc1nc(OCc2ccccc2)c2sc3nc4c(cc3c2n1)COC(C)(C)C4	-185*
O=c1c2ccccc2nc2oc3ccccc3n12	-148*
CC(=O)Nc1ccc(S(=O)(=O)N/N=C/c2ccc(C)s2)cc1	-137*
Cc1csc(NC(=O)c2sc3nc(-c4cccs4)ccc3c2N)n1	-228*
c1ccc(-c2csc(Nc3ncccn3)n2)cc1	-66*
COc1ccccc1C(=O)CSc1ccccn1	-95*
CC(=O)N1CCn2c3ccc(C)cc3c3cccc1c32	-83*
Cc1nc2ncccn2c1-c1csc(Nc2ccc(N(C)C)cc2)n1	70
Cc1cc(Cl)c2oc(C(=O)N3CCN(c4ccncc4)CC3)c(C)c2c1	90
O=[N+]([O-])c1ccc(/C=C/c2nc3ccc([N+](=O)[O-])cc3[nH]2)cc1	-165*
CCN(CC)c1ccc(-c2nn3c(-c4ccccc4OC)nnc3s2)cc1	83
COc1ccc(C(=O)Nc2cccc(N(C)S(C)(=O)=O)c2)cc1OC	-168*
CCn1cc(Cl)c(C(=O)Nc2ccc(OC)c(OC)c2)n1	-66*
N#CCCCCn1ccc(NC(=O)c2ccc(Cl)cc2O)n1	-81*
CC1(c2ccccc2)CC(c2ccccc2)=Nc2ccccc2N1 (centres undefined)	-104*
CCOC(=O)c1c(C)[nH]c(C(=O)N/N=C/c2cccc(OC)c2)c1C	-104*
CC(/C=C/c1ccc(OCc2ccccc2)cc1)=N\O	-133*
Cc1cccc(NC(=O)c2ccccc2O)c1C	-174*
Cc1[nH]c2ccc(C(=O)N3CCCCC3)cc2c1C	-112*
COc1ccc2nc(-c3ccccc3)[nH]c2c1	-71*
CC(C)OC(=O)CNc1n[nH]c(=S)[nH]c1=O	-131*
Cc1cccn2c(=O)c(C=Nc3ccccc3)c(NCc3ccco3)nc12	-118*
C=CCSc1nc2c(cnn2-c2ccccc2)c(=O)n1N	74
SMILES	aSyn UTR act
Cc1ccc(SCC(=O)NC(C)(C)C)cc1	-66*
CNS(=O)(=O)c1cc2c3c(cccc3c1)C(=O)NC2=O	71
COc1ccc(CC(=O)Nc2cc3oc4ccccc4c3cc2OC)cc1	-162*
COc1ccc(-c2cc3cc(OC)c(OC)cc3c(C)n2)cc1	-105*
C1=Nc2ccccc2CN1c1ccccc1	-120*
Cc1nc2ccccn2c1C(=O)N/N=C/c1ccc2c(c1)OCO2	-96*
O=C(Nc1cccc(O)c1)c1ccc(S(=O)(=O)N2CCCCCC2)cc1	-68*
O=C(Nc1ccc2c(c1)OCO2)c1cnc2n(c1=O)CCS2	-125*
O=C(N/N=C/c1ccc(Br)s1)c1c[nH]c2ccccc12	-152*
CCOC(=O)c1ccc(NC(=O)C2CCCO2)cc1 (centres undefined)	-99*
CC1Oc2ccccc2N(CC(=O)NCc2ccc3c(c2)OCO3)C1=O (centres undefined)	-106*
CNc1ncc(C(=O)c2ccccc2)s1	-66*
Nc1c(-c2ccc(Cl)cc2)cnc2c(-c3ccccc3)cnn12	-205*
Cc1ccnc(NC(=O)c2cccc3ccccc23)c1	-63*
Fc1ccc(CNc2ncnc3c2cnn3-c2ccccc2)cc1	-71*
COc1cc(C(=O)Nc2nc3ccc(C)cc3s2)ccc1OCc1c(C)noc1C	-99*
COc1ccc(-c2nc(NC(=O)CSc3nnc(C)s3)ns2)cc1	-70*
CCCCCCC#Cc1ccc2c(c1)COc1c3ccccc3nn1-2	-141*
Nc1c(-c2cccc([N+](=O)[O-])c2)nc2ccccn12	-83*
CCCCN(C)C(=S)Nc1ccc2nc(N3CCN(CC)CC3)cc(C)c2c1	-70*
Oc1ccc2ccccc2c1C=Nc1ccccc1-c1nc2ccccc2[nH]1	-79*
CCOCCOC(=O)C1=C(C)Nc2ccc(C)cc2S1	-92*
CN(C)C(=O)c1ccc(COc2ccccc2Br)o1	-166*
c1cc(-c2noc(CCC3CCCC3)n2)ccn1	-79*
O=c1oc2ccc(Cl)cc2cc1-c1ccccc1	-70*
SMILES	aSyn UTR act
COc1ccc(/C=C/c2nc3ccccc3n2Cc2ccc(OC)c(OC)c2)cc1	-191*
CCn1c(=O)c2cc(C(=O)NCCCOC)sc2c2ccccc21	-85*
O=C(Cc1ccc(Cl)cc1)Nc1ccc(Br)cn1	-66*
O=C(Nc1ccc2oc(-c3ccccc3)nc2c1)c1ccco1	-156*
CC(=O)Nc1ccc(SCc2ncc(-c3ccccc3)o2)cc1	-130*
O=C(COC(=O)c1cccc([N+](=O)[O-])c1)c1ccc(OCc2ccccc2)cc1	-75*
Cc1ccc(NC(=O)c2ccnc(C(C)(C)C)c2)cc1	-127*
Cc1cc(C)nc(Nc2nc(=O)c3ccccc3s2)n1	-134*
COC(=O)c1ccc(-c2ccc(/C=N/N3C(=O)C4C5C=CC(CC5)C4C3=O)o2)cc1 (centres undefined)	-191*
O=C(Nc1ccc2nc(-c3cccnc3)[nH]c2c1)C1CCCCC1	-72*
c1ccc2c(c1)CSc1ccccc1N2	104
CCOC(=O)CN1C(=O)S/C(=C/c2cc(C)n(C)c2C)C1=O	-177*
CCC(C)(C)c1nnc(NC(=O)c2ccc([N+](=O)[O-])cc2)s1	-149*
Clc1ccc(CONc2ncnc3nonc23)c(Cl)c1	-124*
CN(C)c1ccc(NC(=O)c2ccc3nsnc3c2)cc1	-166*
CCSc1nnc2nc3[nH]c4c(C)cccc4c3nn12	-147*
CC(=O)c1ccc(S(=O)(=O)N(Cc2cc3cc4c(cc3[nH]c2=O)OCCO4)CC2CCCO2)cc1 (centres undefined)	-180*
COCc1cc(C)nc(SCC(=O)c2ccc(O)c(O)c2)c1C#N	-80*
COc1cc(OC)cc(-c2nnc(SCc3c(F)cccc3Cl)o2)c1	-101*
CC(=O)c1cccc(NC(=O)Nc2nc(C)cc(C)n2)c1	-85*
COc1cccc(N=Nc2c(C)[nH]n(-c3ccccc3)c2=O)c1	-145*
Nc1ccc(S(=O)(=O)Nc2nccc(/C=C/c3ccc(Cl)cc3Cl)n2)cc1	-67*
Cc1ccc(C(=O)c2cnc3cc4c(cc3c2S(=O)(=O)c2ccccc2)OCCO4)cc1	-133*
Cc1nn(-c2ccc(N3CCCCC3)nn2)c(C)c1CCC(=O)Nc1cccc(F)c1	-120*
COc1ccc2cc3cc(C(=O)N4CCCC(C)C4)oc3nc2c1 (centres undefined)	-64*
SMILES	aSyn UTR act
Cc1ccnc(NC(=O)c2ccccc2NC(=O)c2ccc(Cl)cc2Cl)c1	69
COc1ccc2nc(N3CCCC(C(=O)NCCc4ccc(OC)c(OC)c4)C3)sc2c1 (centres undefined)	-87*
O=C1C=C(Nc2ccc(O)cc2)C(=O)c2ccccc21	67
S=c1[nH]cnc2sc(-c3ccccc3)cc12	-71*
Cc1nc(NC(=O)c2ccccc2O)sc1C	-128*
CC(C)c1ccc(Nc2nc(CC(=O)O)cs2)cc1	-77*
CC(=O)c1ccc2c(c1)C1C=CCC1C(c1ccncc1)N2 (centres undefined)	-77*
CCC(=O)NC(c1cccs1)c1ccc2cccnc2c1O (centres undefined)	80
CCOC(=O)Cc1csc(NC(=O)/C=C/c2ccc(Cl)cc2)n1	-64*
O=C(Nc1ccc(N2CCOCC2)nc1)c1ccccc1Cl	-102*
CCCCC(=O)N1CCN(c2nc3ccc(Cl)cc3s2)CC1	-148*
N/C(=N\OC(=O)c1ccc([N+](=O)[O-])cc1Cl)c1ccccn1	69
O=C(/C=C/Nc1ccc(F)c(Cl)c1)c1ccccc1	-211*
